Results on 2 sequences are retold here after US20150152398, “Endoribonuclease and Methods of Use Thereof” (The Regents of the University of California, published 2015).

For this assay, the target named is T1, TtCas6A H37A (Thermus thermophilus HB8, H37A).
T1 chain: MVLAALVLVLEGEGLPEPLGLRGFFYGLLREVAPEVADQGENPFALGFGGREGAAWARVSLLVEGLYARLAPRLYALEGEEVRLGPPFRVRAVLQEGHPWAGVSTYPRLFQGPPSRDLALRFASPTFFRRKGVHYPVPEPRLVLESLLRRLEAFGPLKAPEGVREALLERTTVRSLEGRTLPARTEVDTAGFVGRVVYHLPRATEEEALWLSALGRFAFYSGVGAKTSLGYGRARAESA
Kind of assay: EMSA; Kd in FIG. 24D only. The conditions noted are these: chain copies: 2 inferred; label: 5'-32P (EMSA); hairpin; ssRNA. The text has this: FIG. 22 illustrates that TtCas6A and TtCas6B both cleave repeats R1 and R3 and retain their cleaved products. (A) Sequences and predicted secondary structures of T. thermophilus CRISPR repeats. Sites of cleavage are indicated with blue arrows. TtCas6e (TTHB192) cleaves repeat R2, while TtCas6A (TTHA0078) and TtCas6B (TTHB231) both cleave repeats R1 and R3. (B) Cleavage product binding affinities of TtCas6A and TtCas6B enzymes. Maltose binding protein (MBP)-fused TtCas6A or TtCas6B were bound to in 5′-radiolabelled, vitro transcribed R1 and R3 RNAs. Bound and unbound fractions were resolved by electrophoresis on a native polyacrylamide gel and visualized by phosphorimaging. The data for these and all subsequent binding assays were fit with standard binding isotherms (solid line). Error bars on each data point denote standard error of the mean (SEM) from three independent experiments. (C) Experiments to confirm single turnover. RNA cleavage assays were carried out at indicated protein:RNA ratios. RNA cleavage was monitored using denaturing polyacrylamide gel electrophoresis. The data from these and all subsequent endoribonuclease activity assays were fit with single exponential curves to yield first-order rate constants. (Top to bottom: FIG. 22A, SEQ ID NOs: 1, 2, 55).
To test the importance of the stem sequence for substrate RNA recognition by TtCas6A, a series of EMSAs was performed using R1 repeat-derived RNAs that carried single base pair substitutions (C-G→A-U). All mutant RNAs contained the complete 5′ segment and additional two nucleotides downstream of the cleavage site. Compared to the wild-type RNA, substitution of any of the four C-G base pairs in the stem led to about five-fold decrease in affinity (FIG. 24C). This is consistent with the observation that the lower three C-G base pairs are specifically read out by Arg129. The binding defect observed upon mutation of the closing (uppermost) base pair could be due to loss of stability of the stem-loop structure, which is determined by the closing base-pair (Serra et al, 1993). To further investigate the protein determinants of RNA binding, we tested the TtCas6A mutants H37A and R129A and performed binding assays using substrates R1 and R3 (FIG. 24D).
Background: A gel shift assay detects complexes by their altered migration in electrophoresis.
Consider GUUGCAAACCUCGUUAGCCUCGUAGAGGAUUGAAAC, for which the binding signal is ~90 fold lower affinity than WT.
Take GUUGCAAGGGAUUGAGCCCCGUAAGGGGAUUGCGAC: the binding signal is ~70 fold lower affinity than WT.
